The values below come from PubChem BioAssay (EPA / NIEHS).

One may read the AC50 as the concentration giving half of the maximal activity seen.

Activity calls are given as the source filed them. Rule for the calls: active = hit-call score of the fitted dose curve at least 0.9, where 1 is the maximum; inactive = score below 0.9.

Read-out in the first assay: Monokine induced gamma interferon (MIG), CXCL9 (gene 4283)
Put plainly: BSK_SAg_MIG: BioMAP Diversity Plus: SAg Assay for Monokine induced gamma interferon (MIG) Biomarker Activity (AID 2283092). As to conditions: primary human HUVEC with PBMC; actives raise or lower the signal. The gist of the method: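 Measures CXCL9 protein by ELISA in a human vascular primary-cell co-culture (umbilical vein endothelium with PBMC) 24 h after chemical addition. Activity is scored up or down from the DMSO control.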
Take `Cc1ccc2nc3sc(=O)sc3nc2c1`: the result was inactive.
On to `Nc1c(Oc2ccccc2)cc(O)c2c1C(=O)c1ccccc1C2=O`, for which the outcome was inactive.
On the same count and under the same terms, then `Cc1cc(C)cc(C)c1`, with “inactive”; and `CCN(CC)C(=O)C(Cl)=C(C)OP(=O)(OC)OC`, with “inactive”.
The same measure, in the same setting: the same measure for `Oc1cccc(-c2ccccc2)c1`: “inactive”.
As for `[Cl][Sn]([c]1ccccc1)([c]1ccccc1)[c]1ccccc1`, the AC50 is 259 nM (active).
For the compound `OCCCCO`, the outcome was inactive.
Same read-out and setting: the same measure for `OCCN(CCO)CCO`: “inactive”; for `CCOC(=O)C(SP(=S)(OC)OC)c1ccccc1` (stereo not given): “inactive”.
Turning to `OC(Cc1ccccc1Cl)(Cn1cncn1)C1(Cl)CC1` (stereo not given), the outcome was inactive.
Still for that read-out and setting: the same measure for `CCC(C)(C#N)N=NC(C)(C#N)CC` (stereo not given): “inactive”; for `C[C@]12CC[C@@H](O)C[C@@H]1CC[C@@H]1[C@@H]2CC[C@]2(C)C(=O)CC[C@@H]12`: “inactive”.
Same read-out and setting: then `Cc1ccccc1OP(=O)(Oc1ccccc1)Oc1ccccc1`, with “inactive”; and `Oc1cc(Cl)c(Cl)cc1Cl`, with “inactive”; and `O=C(O)COc1cc(Cl)c(Cl)cc1Cl`, with “inactive”.
Still for that read-out and setting: the same measure for `Cc1cc(Cl)ccc1OC(C)C(=O)O` (stereo not given): “inactive”; for `O=C(CCl)NCO`: “inactive”; for `Clc1cccc(Cl)c1Cl`: “inactive”.
With `Cc1c([N+](=O)[O-])c(C)c([N+](=O)[O-])c(C(C)(C)C)c1[N+](=O)[O-]`, the result was inactive.
Still for that read-out and setting: the same measure for `CC(C)(C)c1cc([N+](=O)[O-])cc(C(C)(C)C)c1O`: “inactive”.
For the compound `O=C1C=CC(=O)c2ccccc21`, the concentration at half-maximal activity (AC50) is 1530 nM (active).
Take `Clc1cccc(Cl)c1`: the outcome was inactive.
The same measure, in the same setting: the same measure for `O=C(N[C@H]1CN2CCC1CC2)c1ccc2c(c1)OCCO2`: “inactive”.
As for `COCC(=O)N(c1c(C)cccc1C)[C@H](C)C(=O)OC`, the result was inactive.
Same read-out and setting: then `NC(=O)CCl`, with “inactive”; and `Oc1ccc(Cc2ccc(O)cc2)cc1`, with “inactive”.
Still for that read-out and setting: then `CCOP(=O)(OCC)OC(=CCl)c1ccc(Cl)cc1Cl`, with “inactive”; and `CCCCN(CCCC)C(=S)[S-].CCCCN(CCCC)C(=S)[S-].[Ni+2]`, with “inactive”; and `O=C(Cc1ccccc1)OCCc1ccccc1`, with “inactive”.
The same measure, in the same setting: then `O=[N+]([O-])c1ccc(Nc2ccccc2)cc1`, with “inactive”; and `COc1ccccc1N`, with “inactive”; and `N#Cc1cccnc1`, with “inactive”.

Read-out in the next assay: not listed separately
Nature of the assay: BSK_SAg_PBMCCytotoxicity: PBMC Cytotoxicity Assessment in the BioMAP Diversity Plus: SAg Assay (AID 2283093).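 For AC50: PBMC superantigen activated with SEB plus TSST-1 one hour after compound addition.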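 Note: PBMC viability measured as Alamar Blue reduction fluorescence at 546/580 nm; fitted both ways against DMSO so a hit may be loss or gain of signal.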 Particulars: primary human HUVEC with PBMC. The method, boiled down: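 Alamar Blue reduction (6 h, ex/em 546/580 nm) read after 90 h culture of PBMC pre-dosed 1 h then stimulated with SEB plus TSST-1, 20 ng/mL each. Gain or loss of signal fitted relative to DMSO.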
Regarding `Cc1ccc2nc3sc(=O)sc3nc2c1`, the outcome was inactive.
Same read-out and setting: the same measure for `Nc1c(Oc2ccccc2)cc(O)c2c1C(=O)c1ccccc1C2=O`: “inactive”; for `Cc1cc(C)cc(C)c1`: “inactive”; for `CCN(CC)C(=O)C(Cl)=C(C)OP(=O)(OC)OC`: “inactive”.
With `Oc1cccc(-c2ccccc2)c1`, the AC50 is 32100 nM (active).
The same measure, in the same setting: then `[Cl][Sn]([c]1ccccc1)([c]1ccccc1)[c]1ccccc1`, with 125 nM (active).
As to `OCCCCO`, the outcome was inactive.
On the same count and under the same terms, the same measure for `OCCN(CCO)CCO`: “inactive”; for `CCOC(=O)C(SP(=S)(OC)OC)c1ccccc1` (stereo not given): “inactive”.
Same read-out and setting: the same measure for `OC(Cc1ccccc1Cl)(Cn1cncn1)C1(Cl)CC1` (stereo not given): “inactive”.
Same read-out and setting: the same measure for `CCC(C)(C#N)N=NC(C)(C#N)CC` (stereo not given): “inactive”; for `C[C@]12CC[C@@H](O)C[C@@H]1CC[C@@H]1[C@@H]2CC[C@]2(C)C(=O)CC[C@@H]12`: “inactive”.
For the compound `Cc1ccccc1OP(=O)(Oc1ccccc1)Oc1ccccc1`, the outcome was inactive.
Same read-out and setting: then `Oc1cc(Cl)c(Cl)cc1Cl`, with “inactive”; and `O=C(O)COc1cc(Cl)c(Cl)cc1Cl`, with “inactive”.
The same measure, in the same setting: the same measure for `Cc1cc(Cl)ccc1OC(C)C(=O)O` (stereo not given): “inactive”.
Turning to `O=C(CCl)NCO`, the outcome was inactive.
Same read-out and setting: the same measure for `Clc1cccc(Cl)c1Cl`: “inactive”; for `Cc1c([N+](=O)[O-])c(C)c([N+](=O)[O-])c(C(C)(C)C)c1[N+](=O)[O-]`: “inactive”.
Same read-out and setting: then `CC(C)(C)c1cc([N+](=O)[O-])cc(C(C)(C)C)c1O`, with “inactive”.
For the compound `O=C1C=CC(=O)c2ccccc21`, the AC50 is 102 nM (active).
On to `Clc1cccc(Cl)c1`, for which the result was inactive.
On the same count and under the same terms, then `O=C(N[C@H]1CN2CCC1CC2)c1ccc2c(c1)OCCO2`, with “inactive”.
On the same count and under the same terms, the same measure for `COCC(=O)N(c1c(C)cccc1C)[C@H](C)C(=O)OC`: “inactive”; for `NC(=O)CCl`: “inactive”; for `Oc1ccc(Cc2ccc(O)cc2)cc1`: “inactive”.
Same read-out and setting: the same measure for `CCOP(=O)(OCC)OC(=CCl)c1ccc(Cl)cc1Cl`: “inactive”; for `CCCCN(CCCC)C(=S)[S-].CCCCN(CCCC)C(=S)[S-].[Ni+2]`: “inactive”.
As for `O=C(Cc1ccccc1)OCCc1ccccc1`, the outcome was inactive.
Still for that read-out and setting: then `O=[N+]([O-])c1ccc(Nc2ccccc2)cc1`, with “inactive”; and `COc1ccccc1N`, with “inactive”.
In the case of `N#Cc1cccnc1`, the result was inactive.

Read-out in the next assay: Interleukin-8 (IL8), CXCL8 (gene 3576)
Put plainly: BSK_SAg_IL8: BioMAP Diversity Plus: SAg Assay for Interleukin-8 (IL8) Biomarker Activity (AID 2283094). Particulars: primary human HUVEC with PBMC; actives raise or lower the signal. The gist of the method:
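Chemicals were dosed onto a human endothelial–PBMC co-culture, and IL-8 was quantified by ELISA after 24 h. Both increases and decreases were fitted relative to DMSO.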
Regarding `Cc1ccc2nc3sc(=O)sc3nc2c1`, the result was inactive.
Same read-out and setting: the same measure for `Cc1cc(C)cc(C)c1`: “inactive”; for `Oc1cccc(-c2ccccc2)c1`: “inactive”.
For the compound `OC(Cc1ccccc1Cl)(Cn1cncn1)C1(Cl)CC1` (stereo not given), the outcome was inactive.
On the same count and under the same terms, then `CCC(C)(C#N)N=NC(C)(C#N)CC` (stereo not given), with “inactive”.
As to `Oc1cc(Cl)c(Cl)cc1Cl`, the half-maximal activity concentration (AC50) is 31100 nM (active).
`Cc1c([N+](=O)[O-])c(C)c([N+](=O)[O-])c(C(C)(C)C)c1[N+](=O)[O-]`: the result was inactive.
For `CC(C)(C)c1cc([N+](=O)[O-])cc(C(C)(C)C)c1O`, the AC50 is 94.1 nM (active).
Same read-out and setting: the same measure for `O=C1C=CC(=O)c2ccccc21`: 709 nM (active).
As for `O=C(Cc1ccccc1)OCCc1ccccc1`, the outcome was inactive.
The same measure, in the same setting: the same measure for `O=[N+]([O-])c1ccc(Nc2ccccc2)cc1`: “inactive”.
